Results reported in PubChem BioAssay AID1159580 (chemical genetic matrix, 2015).
Out of some 5,500 compounds screened, about 2,000 (36%) were called active. Inconclusive results (about 18%) are left out. Rule as the data show it: active = normalized growth mostly below about 0.91 (no sharp cut-off); inconclusive = no clear call, values can overlap the other calls; inactive = mostly above about 0.92. This is one part of the list.

Assay: chemical genetic growth profiling, strain panel (AID 1159580);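 also: tested at 20 µM; growth read once vehicle control cultures reached saturation at 30 °C; 1 = growth at the plate median or of vehicle wells; lower values mean less growth of the strain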
Details: S. cerevisiae deletion strains, growth OD

Measured: normalized growth

CCNc1nc(Cl)nc(NCC)n1
inactive: locus YAL013W, strain DEP1, stronger effect = lower value 1 | locus YAL021C, strain ccr4, stronger effect = lower value 0.983 | locus YAL026C, strain drs2, stronger effect = lower value 1 | locus YAL030W, strain snc1, stronger effect = lower value 0.992 | locus YBL061C, strain skt5, stronger effect = lower value 0.991 | locus YBR009C, strain hhf1, stronger effect = lower value 0.995 | locus YBR021W, strain FUR4, stronger effect = lower value 1.03 | locus YBR023C, strain chs3, stronger effect = lower value 0.995 | locus YBR171W, strain sec66, stronger effect = lower value 0.99 | locus YBR229C, strain ROT2, stronger effect = lower value 0.993 | locus YBR231C, strain swc5, stronger effect = lower value 0.993 | locus YBR279W, strain paf1, stronger effect = lower value 1 | locus YCL011C, strain gbp2, stronger effect = lower value 1 | locus YCL016C, strain dcc1, stronger effect = lower value 1.01 | locus YCL029C, strain bik1, stronger effect = lower value 0.999 | locus YCL061C, strain MRC1, stronger effect = lower value 0.989 | locus YCL069W, strain vba3, stronger effect = lower value 0.968 | locus YCR088W, strain abp1, stronger effect = lower value 0.995 | locus YDL005C, strain med2, stronger effect = lower value 0.988 | locus YDL035C, strain GPR1, stronger effect = lower value 1 | locus YDL040C, strain nat1, stronger effect = lower value 0.999 | locus YDL074C, strain BRE1, stronger effect = lower value 0.975 | locus YDL101C, strain DUN1, stronger effect = lower value 1.01 | locus YDL134C, strain PPH21, stronger effect = lower value 1.01 | locus YDL185W, strain tfp1, stronger effect = lower value 0.991 | locus YDL192W, strain arf1, stronger effect = lower value 1 | locus YDR001C, strain nth1, stronger effect = lower value 0.998 | locus YDR069C, strain doa4, stronger effect = lower value 0.979 | locus YDR101C, strain arx1, stronger effect = lower value 0.994 | locus YDR137W, strain rgp1, stronger effect = lower value 1.01 | locus YDR150W, strain NUM1, stronger effect = lower value 0.971 | locus YDR159W, strain sac3, stronger effect = lower value 0.979 | locus YDR162C, strain NBP2, stronger effect = lower value 0.97 | locus YDR195W, strain ref2 0.942 | locus YDR297W, strain sur2, stronger effect = lower value 0.982 | locus YDR318W, strain mcm21, stronger effect = lower value 1 | locus YDR334W, strain swr1, stronger effect = lower value 0.996 | locus YDR335W, strain msn5, stronger effect = lower value 0.989 | locus YDR388W, stronger effect = lower value 1 | locus YDR392W, strain spt3, stronger effect = lower value 1.01 | locus YDR502C, strain sam2, stronger effect = lower value 1.01 | locus YEL003W, strain gim4, stronger effect = lower value 1.01 | locus YEL037C, strain rad23, stronger effect = lower value 1 | locus YEL061C, strain CIN8 (second series), stronger effect = lower value 0.997 | locus YEL061C, strain CIN8, stronger effect = lower value 0.997 | locus YER015W, strain faa2, stronger effect = lower value 1 | locus YER016W, strain bim1, stronger effect = lower value 1.01 | locus YER110C, stronger effect = lower value 0.996 | locus YER111C, strain swi4, stronger effect = lower value 0.996 | locus YER155C, strain BEM2 (second series), stronger effect = lower value 0.973 | locus YER155C, strain BEM2, stronger effect = lower value 1 | locus YER167W, strain BCK2, stronger effect = lower value 1 | locus YFR010W, strain ubp6, stronger effect = lower value 1 | locus YGL078C, strain dbp3, stronger effect = lower value 1 | locus YGL086W, strain mad1, stronger effect = lower value 1 | locus YGL167C, strain pmr1, stronger effect = lower value 1 | locus YGL173C, strain kem1, stronger effect = lower value 0.99 | locus YGL227W, strain vid30, stronger effect = lower value 0.978 | locus YGL240W, strain doc1, stronger effect = lower value 0.986 | locus YGL248W, strain PDE1, stronger effect = lower value 1.03 | locus YGL253W, strain hxk2, stronger effect = lower value 0.993 | locus YGR078C, strain PAC10, stronger effect = lower value 0.989 | locus YGR135W, strain pre9, stronger effect = lower value 1 | locus YGR229C, strain SMI1, stronger effect = lower value 1 | locus YGR252W, strain gcn5, stronger effect = lower value 1.02 | locus YHR013C, strain ard1, stronger effect = lower value 0.998 | locus YHR027C, strain rpn1, stronger effect = lower value 1 | locus YHR030C, strain SLT2, stronger effect = lower value 0.98 | locus YHR079C, strain IRE1 (second series), stronger effect = lower value 1.01 | locus YHR094C, strain hxt1, stronger effect = lower value 1 | locus YHR129C, strain ARP1, stronger effect = lower value 0.96 | locus YHR142W, strain chs7, stronger effect = lower value 1.02 | locus YHR200W, strain rpn10, stronger effect = lower value 1.01 | locus YIL066C, strain RNR3, stronger effect = lower value 1.01 | locus YIL073C, strain SPO22, stronger effect = lower value 1.09 | locus YIL125W, strain kgd1, stronger effect = lower value 1 | locus YIR030C, strain dcg1, stronger effect = lower value 1.01 | locus YJL092W, strain hpr5, stronger effect = lower value 1 | locus YJL095W, strain BCK1 (second series), stronger effect = lower value 0.994 | locus YJL095W, strain BCK1, stronger effect = lower value 0.994 | locus YJL115W, strain asf1, stronger effect = lower value 1 | locus YJL129C, strain trk1, stronger effect = lower value 0.986 | locus YJL134W, strain LCB3, stronger effect = lower value 0.993 | locus YJL154C, strain vps35, stronger effect = lower value 0.992 | locus YJL164C, strain tpk1, stronger effect = lower value 0.999 | locus YJL166W, strain qcr8, stronger effect = lower value 0.987 | locus YJL168C, strain set2, stronger effect = lower value 1.01 | locus YJL187C, strain SWE1 (second series), stronger effect = lower value 1
